Values without a mark were called inactive. Results filed as inconclusive are left out. Activity calls are given as the source filed them. Unless noted, calls come from the whole dose curve; as a rule, active = well fitted curve in either direction with a large enough effect (not every such curve was filed as active); inconclusive = small, poorly fitted or top-dose-only effect, or another doubt; inactive = flat fitted curve, though single readings scatter.
Experiments:
[1] = AP1 Signaling Pathway (AID 357); settings: ME-180 AP-1-bla reporter, EGF-induced, beta-lactamase ratio, 5 h; at 17.2 µM (top of the series) unless noted;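 note: ME-180 reporter cells stimulated with EGF at its EC50 level; % is set by controls: 0 for no effect and ±100 for the full control effect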
Summary of the method: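 AP-1-bla ME-180 cells, Opti-MEM + 0.5% dialyzed FBS, plated overnight 37 °C. Cpd titration + EC50 EGF, 5 h 37 °C. CCF4 2.5 h RT; ex 405, em 460/530 ratio → %activity, AC50.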

[2] = Stat Signaling Pathway (AID 446); settings: ME-180 SIE beta-lactamase reporter, IL-6 stimulated, 5 h; at 17.2 µM (top of the series) unless noted;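 note: ME-180 cervical cancer cells given 40 pM IL-6 alongside compound; SIE-controlled beta-lactamase reporter measured as 460/530 nm FRET emission ratio; % is set by controls: 0 for no effect and ±100 for the full control effect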
Summary of the method: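 ME-180 cells carrying a SIE-driven beta-lactamase reporter are stimulated with 40 pM IL-6 for 5 h at 37C in the presence of compound. The 460/530 nm FRET substrate ratio is read after 2.5 h at RT. Data are normalised to 300 pM IL-6 and to 125 nM JAK inhibitor controls.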

[3] = molecular target: Glucocorticoid receptor (Homo sapiens) (UniProt P04150); test: GR-GFP Redistribution (AID 450;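 active = compounds whose dose series gives a full or clear partial fitted curve of increased nuclear translocation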; note: potency is the fitted concentration of half-maximal effect)
Sequence of Glucocorticoid receptor (Homo sapiens) (P04150 whole entry, looked up): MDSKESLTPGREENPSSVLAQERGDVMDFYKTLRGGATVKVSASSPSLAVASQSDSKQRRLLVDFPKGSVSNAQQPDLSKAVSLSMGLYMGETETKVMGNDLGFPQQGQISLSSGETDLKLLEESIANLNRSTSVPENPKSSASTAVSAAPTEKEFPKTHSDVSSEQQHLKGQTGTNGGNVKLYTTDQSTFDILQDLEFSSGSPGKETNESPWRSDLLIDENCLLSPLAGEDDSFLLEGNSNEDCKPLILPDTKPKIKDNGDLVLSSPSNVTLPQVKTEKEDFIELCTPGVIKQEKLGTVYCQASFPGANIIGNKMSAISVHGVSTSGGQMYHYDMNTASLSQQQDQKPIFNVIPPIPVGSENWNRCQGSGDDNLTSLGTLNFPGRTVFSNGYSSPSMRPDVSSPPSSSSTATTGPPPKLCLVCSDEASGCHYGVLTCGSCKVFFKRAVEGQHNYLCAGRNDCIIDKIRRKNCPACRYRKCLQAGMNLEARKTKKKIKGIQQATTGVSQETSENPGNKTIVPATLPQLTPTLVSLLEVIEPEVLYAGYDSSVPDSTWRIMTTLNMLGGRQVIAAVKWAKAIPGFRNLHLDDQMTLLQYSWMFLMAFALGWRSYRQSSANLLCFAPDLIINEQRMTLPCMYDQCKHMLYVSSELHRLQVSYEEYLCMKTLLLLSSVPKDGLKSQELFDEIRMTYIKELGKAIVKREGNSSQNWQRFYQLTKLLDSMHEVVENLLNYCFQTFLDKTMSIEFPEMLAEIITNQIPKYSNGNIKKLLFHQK

SMILES	activity change, negative = inhibition [1] [%]	activity, negative = inhibition [2]	Potency [3] [µM]
O=S(=O)(c1cccc(-c2csc(-c3ccccc3)n2)c1)N1CCOCC1	-13.8	-9.15%	> 20.6
Clc1ccc2[nH]c3c(NCCN4CCOCC4)ncnc3c2c1	-14.6	-0.484%	> 20.6
CCCCNC(=O)C(C#N)c1nc2ccccc2nc1N1CCN(Cc2ccc3c(c2)OCO3)CC1 (centres undefined)	-18.8	-8.12%	> 20.6
CCCCc1c(C)c2ccc(OCC(C)=O)cc2oc1=O	-16.2	-0.63%	> 20.6
Cc1ccc(CNc2oc(COc3ccccc3Cl)nc2C#N)cc1	39.1	-8.99%	> 20.6
COC(=O)CSC1=C(C#N)C(=O)NC2(CCCCC2)S1	1.61	3.53%	> 20.6
COc1cccc(C(=O)OC2CCCN(C)C2)c1 (centres undefined)	-4.26	4.49%	> 20.6
CCSc1nnc(NC(=O)C(C(F)(F)F)C(F)(F)F)s1	-16.3	-21.8%	> 20.6
COC(=O)c1sc2nc(N3CCCCC3)c3c(c2c1N)CC(C)(C)N(C)C3	21	9.93%	> 20.6
c1ccc(C2Nc3ccccc3-c3nc4ccccc4n32)nc1 (centres undefined)	-3.28	-0.281%	> 20.6
CN(C)CCCN1C(=O)C(=O)/C(=C(/O)c2ccccc2)C1c1ccccn1 (centres undefined)	7	4.69%	> 20.6
CCCCc1cc(=O)oc2c(CN(C)C)c(O)c(Cl)cc12	-6.67	14.1%	> 20.6
CC1(C)Cc2c(sc3c2C2=NCCN2C=N3)CO1	12.7	1.72%	> 20.6
CCCSc1nc(N2CCCC2)c2c(c1C#N)CC(C)(C)OC2	-3.22	6.07%	> 20.6
O=C(NC1CCCCC1)N1CCSC1=Nc1ccccc1	4.48	-11.7%	> 20.6
CCC(C)Nc1nc(-c2cccc(OC)c2O)nc2ccccc12 (centres undefined)	-28.3	-18.2%	> 20.6
Cn1c(Cl)cnc1C1CC(=O)c2cc(Cl)ccc2O1 (centres undefined)	14.1	0.321%	> 20.6
CCCc1cc(=O)oc2c(CN3CCCC3)c(O)c(Cl)cc12	-8.98	0.152%	> 20.6
CC1(C)Cc2nc3sc4c(N(CCO)CCO)ncnc4c3cc2CO1	1.68	-5.3%	> 20.6
CC(=O)O[C@H]1C(=O)[C@]2(C)[C@H]([C@H](OC(=O)c3ccccc3)[C@]3(O)C[C@H](OC(=O)[C@H](O)[C@@H](NC(=O)c4ccccc4)c4ccccc4)C(C)=C1C3(C)C)[C@]1(OC(C)=O)CO[C@@H]1C[C@@H]2O	-5.19	-2.52%	> 20.6
COC(=O)NCC12CC3CC(C1)CC(CNC(=O)OC)(C3)C2	3.64	-1.03%	> 20.6
CCCCCc1ccc(-c2ccc(=O)[nH]n2)cc1	7.59	13.6%	> 20.6
COc1ccc(S(=O)(=O)N2CCC(N3CCCCC3)CC2)cc1	7.98	6.94%	> 20.6
O=C(Nc1nc(NC(=O)c2ccco2)n(-c2ccccc2)n1)c1ccccc1	-13.5	-22.6%	> 20.6
O=C(CCN1C(=O)c2ccccc2C1=O)OCN1C(=O)c2ccccc2C1=O	5.65	-0.962%	> 20.6
CC1(C)Cc2c(c(N3CCOCC3)nc3sc(C#N)c(N)c23)CS1	11.7	-14.4%	> 20.6
CCCCOc1ccc(C(=O)OC2CC(C)N(C)CC2C)cc1 (centres undefined)	5.59	1.35%	> 20.6

SMILES	activity change, negative = inhibition [1] [%]	activity, negative = inhibition [2]	Potency [3] [µM]
CCCCCNC(=O)C(C#N)c1nc2ccccc2nc1N1CC(C)OC(C)C1 (centres undefined)	-18.2	-11.4%	> 20.6
Cc1nn(C)cc1/C=N/n1nnnc1N	0.525	-1.52%	> 20.6
N#CC1=C(N)N(c2ccccc2)C(c2ccccc2)C1(C#N)C#N (centres undefined)	-27.2	-18.6%	> 20.6
CCOc1ccc(N2C(=O)CC(N)C2=O)cc1 (centres undefined)	-19.2	-5.4%	> 20.6
O=C(c1cccs1)N1CCC(N2CCN(c3ccccc3)CC2)CC1	9.88	-2.08%	> 20.6
Cc1cc(Nc2ccc3ccccc3c2)n2ncnc2n1	16.7	-6.76%	> 20.6
CC(=O)Nc1ccc(-c2cc3ccccc3o2)cc1	-10.3	-0.606%	> 20.6
N#CC(C(=O)NC1CCCCC1)c1nc2ccccc2nc1N1CCN(c2ccccc2F)CC1 (centres undefined)	-12.2	-5.87%	> 20.6
Cc1ccc(S(=O)(=O)N2CCN(c3nc(C)c4c(c3C#N)CC(C)(C)OC4)CC2)cc1	1.26	89.5% [activator] (active)	> 20.6
Cc1cc(Cn2ccnc2)c(C)cc1Cn1ccnc1	0.168	2%	> 20.6
CC(C)OC(=O)c1nn2c(C(F)(F)F)cc(-c3ccc(Br)o3)nc2c1Br	-6.76	8.51%	> 20.6
Cc1cccc(N(Cc2cc3ccccc3[nH]c2=O)C(=O)c2ccco2)c1C	-19.9	-17%	> 20.6
C=CCn1c(SCC(=O)OC)nc2sc3c(c2c1=O)CCN(C)C3	-12.5	2.28%	> 20.6
CN(CC(O)COc1ccc(OCC(O)CN(C)C2CCCCC2)cc1)C1CCCCC1 (centres undefined)	11.3	12.2%	> 20.6
CCOc1ccc2nc(NC(NC(=O)CC)(C(=O)OC)C(F)(F)F)sc2c1 (centres undefined)	-9.26	-8.24%	> 20.6
Cn1c(=NCC(O)COc2ccccc2)sc2ccccc21 (centres undefined)	-7.25	8.49%	> 20.6
COc1cccc(-c2nc(N3CCC(C)CC3)c3ccccc3n2)c1O	16.6	5.63%	> 20.6
Cc1c(CCC#N)c(N2CCN(C3CCCCC3)CC2)n2c(nc3ccccc32)c1C#N	-16.9	9.87%	> 20.6
N#Cc1c(N2CCOCC2)nc(N2CCCCC2)c2c1CCN(C1CCCCC1)C2	-8.29	4.09%	> 20.6
CCN(CC)CCCn1c(C)cc2c(c1=O)C(c1ccc(OC)c(OC)c1OC)C(C#N)=C(N)O2 (centres undefined)	6.36	10.3%	> 20.6
COc1cccc(NC(=O)C2CC(=O)n3cnnc3S2)c1 (centres undefined)	-17.5	-7.33%	> 20.6
CCCCOc1ccc(CN(C)c2ncnc(N)n2)cc1	-9.35	8.02%	> 20.6
CCOc1nc(SCCOc2ccc(C)cc2)nc(N(C)C)n1	-8.15	-4.82%	> 20.6
N#Cc1c(-c2ccccc2Cl)cc(C2CC2)nc1N	4.21	-2.15%	> 20.6
Cc1c(N=Cc2c(O)n(C3CCCCC3)c(=O)[nH]c2=O)c(=O)n(-c2ccccc2)n1C	-6.37	-1.79%	> 20.6
c1ccc2c(NCC3CCCO3)nc(-c3ccncc3)nc2c1 (centres undefined)	-9.19	4.85%	> 20.6

— PubChem BioAssay (NCATS)
